Test results reported in the supplement of paper PMC6555819.

test system: VDR:RXRa (NR concentration 270 nM, RXRa partner concentration 90 nM); experiment: PBM binding z-score (relative to random genomic background probes); higher = stronger binding; sequences stand for … in GC…GCGATTGACAGCGTAGAATGAAGG
Description: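 Protein-binding microarray (Agilent 4x180K custom design, double-stranded 60-nt probes: 5' GC cap, 34-nt variable region, 24-nt constant primer region; full probe sequence given). Purified or IVT nuclear receptor:RXRα heterodimers (3:1 NR:RXRα, mostly 270:90 nM) or homodimers were incubated for 1 h in PBS with 2% milk and no ligand, then detected with Alexa488 antibodies. Fluorescence from o1-orientation probes (~5 replicates averaged) was converted to z-scores against 500 random hg19 background probes. Variable regions are seed direct-repeat (DR0–DR5) sites, all their single-nucleotide variants and half-site ablations.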

Sequence	PBM binding z-score
CGAACAAGGTCAAGGACAGTGAATCTCCGCACGC	4.11
CAAACTAGGTCACGAACGGTCAAAGTCGAATGAC	4.04
TCATATAGGTAAAGGTGAAAGCCGAACGATATGA	0.743
GCGACTGGGGCAAAGTAGGTTACCATAAGGTTGG	-0.0639
TTGAGTAGGTTAGTCGGGGCATTCAGCCAACATA	2.47
CCTTACGGGTCACTCCAGGTGATAGCATCGGAGT	3.34
AGAATGAGGTTAAGAACAGGGAAACAGAATACAT	1.04
GCATGTAGGTAATACAAGGTGAAAGTCCGATTGT	0.342
CCTCGGAGGACAACAGGCGGTCAGAGCTGCCAGA	-0.555
CCTCGGAGGAGAACAGGAGGTCAGAGCTGCCAGA	1.29
GCTATTAGTGGAAAGGGCAACCGAATGATTCTCG	0.104
ATATGTAGCTTAGCTGGGGTCATTCAGACTAGGC	4.78
CGTCCAAGGTCCAAGGTCAGTGAAGAGATGACGG	1.6
ATCCAAAGGTCGAAGGTGAGTATACCCACCCGAA	3.15
GCTGACGGGTCAAAGGTTATAGCATGAATAGAAT	5.27
GCTAGTTGGTCAGTTAAAGGTCACACACCGGTCG	3.95
TGAATGGGGTTAAAGATCAGGGAACGTGGCGTCG	3.29
TAGCGTAGGTCAGATCGGGCCAGTATACGCTATA	0.856
GCTGCTAGGTCCGGTTGGTCAGCTAACGGGTACG	-0.965
ACTAGTTGGTCAGCTTAGGTCACACACAATTCGG	1.82

Sequence	PBM binding z-score
GCGACTGGGGCAAAGCAGGTTACCATAAGGTTGG	0.149
ACCAGCAGGCCAAGTTTGGGTCACTCAAACAAAG	0.61
CCAGACAGGTGAGTAGGTAACTCAGCCTCGATTA	-0.168
TAGCCTAGGTCATTCAGGGGCCAGTAGAGAAAGC	3.24
CGAACTAGGTCAGAACAGGTCAGTGAAGGATGAT	2.68
TCATATAGGCAAAAGGTGAAAGTCGGTGTGGTAA	1.05
GCAGACAGATGAAACGCAGGTAACTCAGGGTGGC	-0.643
AATACAGGGTCATAGTAGGCCAGAGTACGCACAG	4.63
CGTCCACGGTCAAGGTCAGTGAAAGAGACTCGAA	1.43
CCTAGTTGGTCAGAAGGTCACACACCGGATATGA	3.5
TAGCCTAGGTCAGATCGGGCCAGGATACGCTATA	0.248
CCTCGGAGGACAGAACGTCAGAGCTGTCCGCTTT	-0.754
TCTCGGAGGACACGAAAGGTCAGCGCTCGACATC	3.67
CCGACTGGGGCAGATAGGTTACCATACCATCCGG	-0.389
ATCTCTAGGTAACACGTTCAGTGAAAGAGAGGAC	0.339
CAAACTAGGTCAAAGGCCAAAGTCGAGCCAACCA	2.6
ATCGAAAGGTTGACGAGGTGAGTATACACCGTTT	2.71
TCTAGTAGTTGAAGGGCAACCGACGAGTCCGTTT	0.266
GCTCGGAGGACGAGGTCAGAGCTTTGTCCGTAGA	2.2
CCTAGTTGGTCAAGGTCACACTCGCTATAGGTAC	3.99
